Data published in PubChem BioAssay.

Columns and labels:
[1] = tested on: Human papillomavirus type 1a protein E7 (residues 44-93); assay: small molecules binding HPV E7 44-93 – biochemical, small-molecule microarray, residues 44-93, 635 nm fluorescence, primary screen (AID 1108); conditions: fluorescence 635 nm, higher = more signal;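 note: E7 fragment applied at 1 µg/mL in TBST for 1 h at 4 C; score combines spot fluorescence with its signal to noise ratio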
[2] = hepatitis C replication reporter changes, two-sided – Huh7 cells, luciferase reporter, HCV replication inhibitor project, primary screen (AID 1109); conditions: Huh7 HCV replicon luciferase reporter, 48 h; higher = more signal;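 note: huh7 hepatoma cells harbouring a luciferase neomycin HCV replicon reporter; luciferase luminescence as measure of HCV replicon replication; test concentration not given here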
[3] = biological target: Left-right determination factor 2 (Homo sapiens) (UniProt O00292); assay: small molecules binding LEFTY2 protein – biochemical, small-molecule microarray, 635 nm fluorescence scan, primary screen (AID 1110); conditions: higher = more signal
[4] = biological target: Calmodulin-1 (Homo sapiens) (UniProt P0DP23); assay: small molecules binding calmodulin-1 with EGTA – biochemical, small-molecule microarray, Cy5-labelled CALM1, profiling panel (AID 1111); conditions: Cy5-CALM1 binding fluorescence, higher = more signal;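 note: labelled calmodulin applied in Tris saline Tween buffer holding calcium plus EGTA and DTT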
[5] = biological target: Calmodulin-1 (Homo sapiens) (UniProt P0DP23); assay: small molecules binding Ca-loaded calmodulin-1 – biochemical, small-molecule microarray, Cy5-labelled CALM1, plus calcium, artefact control for SMM control-protein annotation, profiling panel (AID 1112); conditions: Cy5-CALM1 binding fluorescence, higher = more signal;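 note: score merges spot fluorescence with signal to noise from triplicate slides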
[6] = probe aWnt5a binding to arrayed compounds – biochemical, biotinylated probe, 635/667 nm fluorescence, primary screen (AID 1113); conditions: small-molecule microarray, higher = more signal;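 note: score merges 667 nm fluorescence intensity with signal-to-noise per printed feature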
[7] = probe aShh binding to arrayed compounds – biochemical, biotinylated probe, 635/667 nm fluorescence, primary screen (AID 1114); conditions: small-molecule microarray, higher = more signal;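 note: probe is biotin-labelled aShh protein from a stem cell growth factor screen; measures binding of labelled protein to compounds printed on the slide; score merges feature fluorescence at 667 nm with signal-to-noise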
[8] = probe aNog binding to arrayed compounds – biochemical, biotinylated probe, 635/667 nm fluorescence, primary screen (AID 1115); conditions: small-molecule microarray, higher = more signal;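 note: probe is biotinylated aNog protein used at 0.15 µg/mL for 1 h at 4 C; z-score combines 667 nm fluorescence of each spot with its signal to noise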
[9] = biological target: Torsin-1A-interacting protein 1 (Homo sapiens) (UniProt Q5JTV8); assay: compound microarray binding of lysate hLAP1 – cell lysate, small-molecule microarray, COS7 lysate, 635/667 nm fluorescence, primary screen (AID 1116); conditions: 635 nm fluorescence, higher = more signal
[10] = biological target: Alpha-bungarotoxin (Bungarus multicinctus) (UniProt P60615); assay: compounds binding labelled alpha-BTX control protein – biochemical, small-molecule microarray, Alexa647 label, 635/667 nm fluorescence, artefact control for SMM control protein annotation, profiling panel (AID 1117); conditions: alpha-BTX-A647 binding fluorescence, higher = more signal
Alpha-bungarotoxin (Bungarus multicinctus), sequence (P60615 whole entry, looked up): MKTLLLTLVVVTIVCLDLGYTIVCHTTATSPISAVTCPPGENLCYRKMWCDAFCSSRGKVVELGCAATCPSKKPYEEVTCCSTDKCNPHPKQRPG

Left-right determination factor 2 (Homo sapiens), sequence (O00292 whole entry, looked up): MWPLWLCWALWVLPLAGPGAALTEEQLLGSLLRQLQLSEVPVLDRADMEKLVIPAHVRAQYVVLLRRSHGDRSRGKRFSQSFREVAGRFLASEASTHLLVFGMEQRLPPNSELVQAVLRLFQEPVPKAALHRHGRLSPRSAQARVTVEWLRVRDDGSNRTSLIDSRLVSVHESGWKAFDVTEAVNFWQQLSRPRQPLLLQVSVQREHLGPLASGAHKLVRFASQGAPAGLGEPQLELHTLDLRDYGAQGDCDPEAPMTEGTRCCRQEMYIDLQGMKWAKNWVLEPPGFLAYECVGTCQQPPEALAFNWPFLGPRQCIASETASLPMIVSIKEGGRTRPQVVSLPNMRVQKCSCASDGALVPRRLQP
Torsin-1A-interacting protein 1 (Homo sapiens), sequence (Q5JTV8 whole entry, looked up): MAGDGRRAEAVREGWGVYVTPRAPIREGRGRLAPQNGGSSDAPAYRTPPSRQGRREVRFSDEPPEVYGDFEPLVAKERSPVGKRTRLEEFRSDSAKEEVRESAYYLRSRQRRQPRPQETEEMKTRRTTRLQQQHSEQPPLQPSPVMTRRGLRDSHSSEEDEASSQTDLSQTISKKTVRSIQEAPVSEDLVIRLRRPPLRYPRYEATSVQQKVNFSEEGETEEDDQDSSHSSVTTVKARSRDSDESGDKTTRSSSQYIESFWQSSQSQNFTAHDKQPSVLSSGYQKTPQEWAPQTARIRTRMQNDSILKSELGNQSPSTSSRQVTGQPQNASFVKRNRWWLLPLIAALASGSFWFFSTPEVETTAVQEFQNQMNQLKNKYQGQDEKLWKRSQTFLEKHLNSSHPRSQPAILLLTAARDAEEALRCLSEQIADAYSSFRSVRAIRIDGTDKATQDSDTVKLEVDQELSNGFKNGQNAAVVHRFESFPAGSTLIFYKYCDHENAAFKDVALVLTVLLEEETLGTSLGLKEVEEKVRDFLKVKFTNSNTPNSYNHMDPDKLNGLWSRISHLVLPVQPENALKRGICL

SMILES	composite z-score [1]	z-score [2]	composite z-score [3]	composite z-score [4]	composite z-score [5]	composite z-score [6]	composite z-score [7]	composite z-score [8]	composite z-score [9]	composite z-score [10]
CC1CC/C=C\[C@H]2OC34C=CCN(Cn5nnc6ccccc65)C(=O)[C@H]3N(CCO)C(=O)[C@@H]4C2C(=O)O1 (stereo not given in full)	-0.487	-0.505	-0.28	-0.614	0.383	-0.147	-0.291	-0.256	2	-0.118
CCCCCN1CC=CC23O[C@@H]4C=CCOC(=O)[C@@H]4[C@H]2C(=O)N(C(CO)C(C)C)[C@@H]3C1=O (stereo not given in full)	-0.516	0.245	-0.518	-0.385	-1.07	-0.176	-0.276	-0.254	-0.0843	-0.257
C#CCCCON=C1C[C@@H](O)[C@@H](O)[C@@H]2[C@@H]3C(=O)N(CCC(=O)OCC)C(=O)[C@@H]3CC[C@@H]12	-0.58	-2.78	-0.174	-0.335	0.0811	-0.0748	0.246	0.206	-0.221	1.04
COCCOC(=O)N1C(=O)[C@@]2(c3ccccc31)[C@H](C(N)=O)[C@H]1C(=O)O[C@H](c3ccccc3)[C@H](c3ccccc3)N1[C@@H]2c1ccccc1OCCO	1.32	-2.2	0.565	2.3	0.668	-0.0118	-0.0035	0.162	4.3	2.62
CCOC(=O)NN=C1C[C@@H](O)[C@@H](O)[C@@H]2[C@@H]3C(=O)N(C4CCCCC4)C(=O)[C@@H]3CC[C@@H]12	0.0883	-0.336	0.342	-0.29	-0.401	-0.0462	-0.341	-0.158	0.109	0.601
C=CC[C@@H]1C=C[C@H](ON=C(C)CCN2CCc3nc(CC)c(CC)cc3C2)[C@@H](CO)O1	0.714	-1.57	0.83	-0.42	-1.34	0.0634	0.0952	0.222	0.779	0.243
O=C1O[C@@H](c2ccccc2)[C@@H](c2ccccc2)N2[C@@H](c3ccccc3OCCO)[C@]3(C(=O)Nc4ccc(C#CCCO)cc43)[C@@H](C(=O)O)[C@H]12	1.42	-1.99	-0.28	1.04	0.734	0.385	0.633	1.32	1.17	2.53
CC(=O)O[C@H]1C2=C(C(=O)[C@@H]3O[C@@H]31)[C@H]1C(C)O[C@@H]2[C@@]23C(=O)[C@@H]4O[C@@H]4[C@@H](O)C2=CO[C@H](C)[C@@H]13 (stereo not given in full)	-0.667	-2.66	0.552	-1.17	-0.891	-0.101	-0.13	-0.18	-0.25	-0.858
O=C1C2C=CC(C(O)c3ccc([N+](=O)[O-])cc3)N(Nc3ccc([N+](=O)[O-])cc3)C2C(=O)N1c1ccccc1 (stereo not given)	1.47	-0.74	0.179	2.01	0.757	0.152	0.0796	0.0473	1.3	2.8
C=CC[C@]1(C(=O)NCc2ccccc2)N=C(c2ccc(OCCCO)cc2)O[C@H]1c1ccccc1	1.46	-2.41	-0.778	0.392	-0.483	-0.0944	0.696	0.257	1.62	2.46
COC(=O)CC=C[C@H](C)[C@H](CO)NS(=O)(=O)c1ccc(C)cc1	0.144	-0.763	0.703	-0.756	-0.624	-0.124	-0.117	-0.0094	0.729	0.219
CC(=O)OC[C@H]1O[C@@H](ON=C[C@@H](C)[C@H](OCc2ccccc2)C(C)C)[C@H](OC(C)=O)[C@@H](OC(C)=O)[C@@H]1OC(C)=O	0.162	-0.518	0.619	0.336	-0.815	-0.0754	-0.19	-0.144	-0.563	0.226
